Compound activity: PubChem, National Center for Advancing Translational Sciences (NCATS)
TDP1 cell CPT: DT40-hTDP1 cell growth loss with CPT | chicken DT40 Tdp1-/-;hTDP1 cells + 20 nM CPT, ATP luminescence, 48 h | AID 686979 | Potency, µM (top dose mostly 46.2 µM), inactives show at the highest dose activity change, negative = growth inhibition, hits mostly inhibitors | 420,000 compounds, 12% hits; also: potency is read from the fitted curve at half-maximal effect; nearly all actives have a fitted effect of over 55% in size
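Cell growth measured by CellTiter-Glo luminescence after a minimum 48 h, 37 C compound exposure with 20 nM CPT in Tdp1-knockout DT40 cells stably expressing hTDP1, seeded 400/well; qHTS titration format.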
DT40 TDP1 no CPT: qHTS for Inhibitors of human tyrosyl-DNA phosphodiesterase 1 (TDP1): qHTS in cells in absence of CPT; DT40 Tdp1-/- hTDP1 cells, no CPT, ATP luminescence, 48 h; Potency, µM (series often up to 46.2 µM), for the others: at the top dose activity change, negative = growth inhibition, hits mostly inhibitors; 420,000 compounds, 15% hits; AID 686978, 2013; also: potency is read from the fitted curve at half-maximal effect; nearly all actives have a fitted effect of over 55% in size
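Cells were dispensed at 400 per well, compounds added by pin tool, plates incubated ≥48 hr at 37 °C, then CellTiter-Glo added for 30 min at room temperature before luminescence reading. Line: DT40 Tdp1-/- complemented with hTDP1; camptothecin omitted.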
IL-1B inflam inh: blocks inflammasome-driven IL-1 beta release; THP-1 LPS/ATP IL-1B secretion, AlphaLISA, 16 h; hits give low values; activity change, % at 57.5 µM; 360,000 compounds, 4.7% hits; AID 743279; in the data active = activity change below about -50%; inconclusive = mostly about -30% to -49%
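THP-1 cells pretreated 1 hr with compounds (up to 57.5 uM final), then stimulated with LPS (250 ng/mL final) plus ATP (1.25 mM final); secreted IL-1B measured by AlphaLISA after 16 hr, decreased signal indicating inhibition.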
HT1080NT lethal: kills 2HG-producing HT-1080-NT fibrosarcoma cells; HT-1080-NT fibrosarcoma viability, CellTiter-Glo ATP luminescence, 48 h; Potency, µM (top dose mostly 46.1 µM), for the others: top-dose activity, negative = less viability, hits mostly cytotoxic; 360,000 compounds, 1.6% hits; AID 686970;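 also: NT is the 2HG producing partner of a matched IDH1 knockdown line; potency is read from the fitted curve at half-maximal effect; 0% = DMSO-treated cells and -100% = media-only wells without cells; nearly all actives have a fitted effect of over 55% in size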
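Fibrosarcoma NT cells, 750 per well in 5% FBS RPMI, were exposed to compound for 48 hours. Viability: CellTiter-Glo luminescence.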
HT1080 IDH1KD tx: toxicity to HT-1080 IDH1 knockdown cells (counter line). Potency, µM (doses to about 46.1 µM), for the others: top-dose activity, negative = toxicity, actives largely listed as cytotoxic. AID 686971. 360,000 compounds, 2% hits. HT-1080 IDH1 knockdown viability, ATP luminescence, 48 h;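 also: potency is read from the fitted curve at half-maximal effect; 0% = DMSO wells and -100% = cell-free medium wells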
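% activity derives from luminescence (CellTiter-Glo), normalised to DMSO and no-cell wells. HT-1080-IDH1KD cells, 750/well, had 48 h compound exposure at 37 °C.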
* hit, by the source's call; u = inconclusive; x = not tested or not shown. This is a sample that favours compounds with a hit; in the whole collection about 19% have one here. Unless noted, calls follow the shape of the dose curve; as a rule, active = well fitted curve in the direction sought with a large enough effect; inconclusive = small, poorly fitted or top-dose-only effect, or another doubt; inactive = no such curve, though single readings can be large; an effect the other way counts as inactive or inconclusive. Unless noted, % is scaled to controls: 0 for no effect and ±100 for the full control effect.

SMILES	TDP1 cell CPT	DT40 TDP1 no CPT	IL-1B inflam inh	HT1080NT lethal	HT1080 IDH1KD tx
C/C(N=Nc1nc2ccccc2s1)=N\Nc1ccccc1O	9.2µM*	2.6µM*	122	13µM*	15µM*
Cc1ccc(N(CC(=O)NC(C)c2ccccc2)S(=O)(=O)c2c(C)noc2C)cc1 (stereo not drawn)	u	16µM*	-3	0%	12%
C=C(C)COc1ccc(-c2[nH]ncc2Oc2cccc(OC)c2)c(O)c1	u	13µM*	-17	23µM*	u
CC(=O)Nc1ccc(NC(=O)c2ccc3c(c2)CCN3S(=O)(=O)c2ccc(C)cc2)cc1	-10%	-1%	x	x	x
CCOc1ccccc1C1CC(=O)Nc2cc(OC)c(OC)cc21 (stereo not drawn)	u	u	46	-2%	-18%
COc1ccc(C(=O)Nc2cccc(/C=C/c3nc4ccccc4c(=O)[nH]3)c2)cc1	9.2µM*	6.5µM*	-27	u	u
COc1ccc(NC2=NCC(Cc3ccc(Br)cc3)S2)cc1 (stereo not drawn)	u	26µM*	-91*	u	21µM*
C1CN(CCN2CCOCC2)CCN1	5%	5%	-7	7%	-1%
CCOc1ccc(NS(=O)(=O)c2ccc3c(c2)CCN3C(=O)C2CCC2)cc1	u	u	17	-8%	-8%
CCOc1cccc(NC(=O)c2sc3nc(-c4ccc(F)cc4)ccc3c2N)c1	-24%	u	x	x	x
CCCn1nnnc1NCc1ccc(C(C)C)cc1	0%	-15%	11	0%	4%
COc1cc(/C=N/NC(=O)C(=O)/C=C2\NC(C)(C)Cc3ccccc32)ccc1O	u	u	-53*	u	u
CCCS(=O)(=O)NC(=O)C1(C)CCN(C(=O)c2ccccc2OC(C)=O)C1 (stereo not drawn)	5%	-16%	-13	19%	3%
COc1ccc(CN2CCOCCOCCN(Cc3ccc(OC)cc3)CCOCCOCC2)cc1	u	29µM*	-25	-24%	-18%
Cc1ccc(OCCCCCCN2CCNCC2)c(Br)c1	u	21µM*	-89*	u	15µM*
COc1ccc(C2=Nc3ccc(OC(F)(F)F)cc3NC(c3cccnc3)=N2)cc1	10µM*	6.5µM*	x	x	x
CNc1ccc(Br)cc(C(=O)/C=C/c2cccc(Cl)c2Cl)c1=O	18µM*	16µM*	-56*	0%	-7%
CCC(CO)Oc1cc(NCc2cccc(C(F)(F)F)c2)c2ncn(C(C)C)c2c1 (stereo not drawn)	16µM*	u	0	9%	-2%
O=S(=O)(NCC(c1ccco1)N1CCN(c2ccccc2F)CC1)c1ccccc1 (stereo not drawn)	0%	u	-2	-2%	2%
Cn1c2ccccc2c2cc(/C=N/NC(=O)c3cc(O)cc(O)c3)ccc21	u	u	-86*	-15%	-28%
O=C(O)c1cccc(NS(=O)(=O)c2cc(S(=O)(=O)c3ccc(Cl)cc3)ccc2Cl)c1	-4%	-3%	0	-10%	-4%
Cc1cc(C)cc(NC(=O)N2CCC(N3CCCCC3)CC2)c1	-6%	-10%	x	x	x
O=C(COC(=O)c1cc(=O)[nH]c(=O)[nH]1)Nc1cccc(Cl)c1	-1%	14%	21	2%	1%
CC(C)NS(=O)(=O)c1ccc(OCC(=O)N2CCN(c3ccccc3)CC2)cc1	-5%	u	21	0%	7%
COc1cc(N=Nc2ccc(Br)cc2)cc(C=O)c1O	5.2µM*	4.6µM*	-20	-16%	-24%
SMILES	TDP1 cell CPT	DT40 TDP1 no CPT	IL-1B inflam inh	HT1080NT lethal	HT1080 IDH1KD tx
CCN(c1ccc2c(c1)OCO2)S(=O)(=O)c1cc(Br)cc2c1N(C(C)=O)CC2	u	u	43	-19%	u
N#Cc1ncc(Cl)c2ccccc12	20%	2%	-3	15%	-1%
CC1Nc2ncnc(N3CCN(c4ccccc4)CC3)c2N(Cc2ccccc2)C1=O (stereo not drawn)	u	16µM*	9	-7%	-6%
Cc1ccccc1-c1noc(N)c1C#N	26µM*	u	-28	u	10µM*
c1nc(NC2CCNCC2)c2cc(-c3ccoc3)ccc2n1	u	-10%	x	x	x
O=C(/C=C/[C@H]1O[C@@H](n2ccc(=O)[nH]c2=O)[C@H](O)[C@@H]1O)NCCCc1ccccc1	-2%	10%	-4	17%	23%
CC1(C)CC(=O)C2=C(C1)OC1=C(C(=O)CC(C)(C)C1)C2c1ccc(O)cc1O	2µM*	4µM*	-104*	5.6µM*	5µM*
O=C(Nc1nnc(-c2ccc(Br)cc2)o1)c1ccco1	u	u	3	-2%	-15%
CCC(c1nnnn1C1CCCC1)N1CCN(c2cccc(OC)c2)CC1 (stereo not drawn)	u	16µM*	-3	14%	2%
Cc1cnc(=O)[nH]c1SCc1cccc([N+](=O)[O-])c1	4%	3%	-6	-6%	0%
OCCC1CCCCN1CC(O)COCc1ccc(Cl)cc1 (stereo not drawn)	-1%	-21%	-22	-2%	10%
COCCn1cnc2c(c1=O)c1nc3ccccc3nc1n2/N=C/c1ccco1	u	u	-11	15%	13%
COc1ccccc1N(CC(=O)NCCSc1ccccc1)S(=O)(=O)c1ccccc1	u	18µM*	-14	7%	-4%
COc1ccc2nc(-c3ccccc3)cc(OC)c2c1	-11%	u	-80*	-24%	-18%
CCN(CC)c1ccc(C2Nc3cccc4cccc(c34)N2)c(O)c1	-27%	-21%	-6	2%	-2%
COc1ccc(-c2cc(C(=O)N3CCCC(C(F)(F)F)C3)c3ccccc3n2)cc1OC (stereo not drawn)	u	21µM*	u	-17%	-1%
O=C(COc1cc(O)c2c(=O)c3ccccc3oc2c1)OCc1ccccc1	16%	-2%	6	7%	11%
O=C(c1ccccc1)N1CCCCC(S(=O)(=O)c2ccc3ccccc3c2)C1=O (stereo not drawn)	-7%	-19%	13	6%	5%
CCOc1cc(C(c2c(C)[nH][nH]c2=O)c2c(C)[nH][nH]c2=O)cc(Br)c1OC	-4%	2%	u	15%	4%
COc1ccc(C2C(C(=O)O)c3ccccc3C(=O)N2Cc2ccco2)cc1 (stereo not drawn)	-2%	9%	24	8%	14%
Cc1ccc(C)c(Cn2nnc3c(=O)[nH]c(C4CCN(C(=O)c5ccco5)CC4)nc32)c1	21µM*	u	-6	-8%	-3%
